# According to PubChem BioAssay (NCATS):
# Inconclusive results are not listed. Active and inactive are the calls of the source. Calls come from the whole dose curve; as a rule, active = well fitted inhibition curve with a large enough effect; inconclusive = small, poorly fitted or top-dose-only effect; inactive = flat fitted curve, though single readings scatter.
# Tested on: CP269
# Test: qHTS profiling for inhibitors of Plasmodium falciparum proliferation (AID 504749);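 note: 0% = DMSO vehicle and full inhibition = artemisinin control; nearly all actives have a fitted effect of over 60% in size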
# Settings: P. falciparum in erythrocytes, SYBR Green DNA, 72 h; series mostly up to 28.7 µM; activity, negative = inhibition: at the top concentration
# Method in brief: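 SYBR Green fluorescence of parasite DNA, read after lysis and overnight dark incubation, measured growth over 72 h in erythrocyte culture at 0.3% parasitemia and 2.5% hematocrit. Data normalised to DMSO and 0.29 uM artemisinin, with plate-drift correction.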
row,SMILES,"activity, negative = inhibition"
1,COc1cc(S(C)=O)ccc1-c1nc2ncccc2[nH]1 (stereo not given),-7.51% (inactive)
2,CCOc1ccc(S(=O)(=O)O)c2cccnc12,-12.5% (inactive)
3,NC(=S)NS(=O)(=O)c1ccc(N)cc1,1.57% (inactive)
4,C[C@]12CC[C@@H]3c4ccc(OC(=O)c5ccccc5)cc4CC[C@H]3[C@@H]1CC[C@@H]2O,1.11% (inactive)
5,CC(CCc1ccc(O)cc1)NCC(O)c1ccc(O)cc1 (stereo not given),-5.87% (inactive)
6,FC(F)(F)C(F)(F)C(F)(F)C(F)(F)C(F)(F)C(F)(F)F,1.54% (inactive)
7,CN(C)CCOc1ccc(/C(=C(/CCCl)c2ccccc2)c2ccccc2)cc1,-9.16% (inactive)
8,CNC(=O)OCc1cccc(COC(=O)NC)n1,9.31% (inactive)
9,NCC[C@H](O)C(=O)N[C@@H]1C[C@H](N)[C@@H](O[C@H]2O[C@H](CN)[C@@H](O)[C@H](O)[C@H]2O)[C@H](O)[C@H]1O[C@H]1O[C@H](CO)[C@@H](O)[C@H](N)[C@H]1O,-6.03% (inactive)
10,NC(N)=O,6.37% (inactive)
11,CC1CCCCN1CCCOC(=O)c1ccccc1 (stereo not given),0.621% (inactive)
12,COC(=O)CCC[N+](C)(C)C,1.57% (inactive)
13,COC(=O)CC[C@H](N)C(=O)O,5.09% (inactive)
14,O=C(OCc1ccccc1)c1ccc(O)cc1,-3.13% (inactive)
15,CC(C)(CO)[C@@H](O)C(=O)NCCC(=O)NCCSSCCNC(=O)CCNC(=O)[C@H](O)C(C)(C)CO,10.8% (inactive)
16,COC(=O)c1ccccc1O,-17.1% (inactive)
17,OC[C@H]1O[C@@](CO)(O[C@H]2O[C@H](CO)[C@@H](O)[C@H](O)[C@H]2O)[C@@H](O)[C@@H]1O,1.96% (inactive)
18,Nc1nccs1,0.215% (inactive)
19,c1ccc2ccccc2c1,-8.13% (inactive)
20,O=S(=O)(O)CCCS(=O)(=O)O,1.54% (inactive)

row,SMILES,"activity, negative = inhibition"
1,O=C1c2ccccc2C(=O)c2c1ccc(O)c2O,-0.571% (inactive)
2,O=C(NNCNNC(=O)c1ccncc1)c1ccncc1,4.23% (inactive)
3,[O]=[Bi][O]C(=O)[O][Bi]=[O],1.26% (inactive)
4,C=CCN1CCCC1CNC(=O)c1cc(S(N)(=O)=O)cc(OC)c1OC (stereo not given),-0.635% (inactive)
5,CC(C)[C@H](N)C(=O)OCC(CO)OCn1cnc2c(=O)[nH]c(N)nc21 (stereo not given in full),3.81% (inactive)
6,CCCCCCCCCCCCCCCCCC(=O)OC[C@@H](O)[C@H]1OC[C@H](O)[C@H]1O,4.13% (inactive)
7,CC(=O)[C@H]1CC[C@H]2[C@@H]3C=CC4=CC(=O)CC[C@@]4(C)[C@H]3CC[C@]12C,-0.396% [at 12.8 µM] (inactive)
8,CCCC(=O)O,1.18% (inactive)
9,CC1(C)S[C@@H]2[C@H](NC(=O)C3(N)CCCCC3)C(=O)N2[C@H]1C(=O)O,2.6% (inactive)
10,CCCCCCCCCCCC(=O)OCC(O)CO (stereo not given),-9.28% (inactive)
11,CCOc1ccc(NC(=S)Nc2ccc(OCC)cc2)cc1,-4.69% (inactive)
12,C[C@H](CCC(=O)O)[C@H]1CC[C@H]2[C@@H]3CC[C@@H]4C[C@H](O)CC[C@]4(C)[C@H]3C[C@H](O)[C@]12C,-5.4% (inactive)
13,CC(C)(COP(=O)(O)OP(=O)(O)OC[C@H]1O[C@@H](n2cnc3c(N)ncnc32)[C@H](O)[C@@H]1OP(=O)(O)O)C(O)C(=O)NCCC(=O)NCCS (stereo not given in full),-2.93% (inactive)
14,O=C(CCCCCCCCCCCCC1CCCC1)Nc1ccc(S(=O)(=O)c2ccc(NC(=O)CCCCCCCCCCCCC3CCCC3)cc2)cc1,-1.21% (inactive)
15,Nc1nc(=O)n([C@@H]2CS[C@H](CO)O2)cc1F,-4.33% (inactive)
16,O=C(O)CCC/C=C\C[C@@H]1[C@@H](/C=C/[C@@H](O)COc2cccc(C(F)(F)F)c2)[C@H](O)C[C@@H]1O,-0.758% (inactive)
17,Cc1c(Cl)cccc1Nc1ncccc1C(=O)O,-1.22% (inactive)
18,CC(C)=CCC/C(C)=C/CC/C(C)=C/CC/C=C(\C)CC/C=C(\C)CCC=C(C)C,0.0741% (inactive)
19,CC(=O)Nc1ccc(OC(C)=O)cc1,1.74% (inactive)
20,CC(=O)N[C@@H]1C(O[C@H]2O[C@H](C(=O)O)C(O)[C@H](O)[C@H]2O)[C@H](O)[C@@H](CO)O[C@H]1O[C@@H]1C(C(=O)O)O[C@@H](O[C@H]2[C@H](O)[C@@H](CO)OC(O)[C@@H]2NC(C)=O)[C@H](O)[C@H]1O (stereo not given in full),-0.611% (inactive)
